Key:
Experiment in all cases: growth AUC relative to DMSO control (median of replicates) (fraction); higher = more growth (less inhibition), active = hit call of the paper
Settings in all cases: 20 µM; 24 h;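 active = AUC reduced over 20% with Padj below 0.05 in at least 2 of 3 replicates; inactive = otherwise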
Akkermansia muciniphila = tested on: Akkermansia muciniphila
Method in brief: (§1)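 Area under the growth curve was normalised to the plate median of solvent-only wells, except on the industrial chemical plate, where row and column medians were used. Curves came from gut bacterial monocultures grown anaerobically at 37 °C in mGAM with 20 µM compound (1% DMSO), starting at OD600 0.05 and read at OD600 every hour for 24 h. The minimum OD of each curve was set to 0, and values are medians of three biological replicates grown on separate days.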

Bacteroides caccae = tested on: Bacteroides caccae
Method in brief: as §1

Bacteroides clarus = tested on: Bacteroides clarus
Method in brief: as §1

Bacteroides dorei = tested on: Bacteroides dorei
Method in brief: as §1

Bacteroides stercoris = tested on: Bacteroides stercoris
Method in brief: as §1

[1] = tested on: Bacteroides thetaiotaomicron
Method in brief: as §1

Bacteroides uniformis = tested on: Bacteroides uniformis
Method in brief: as §1

[2] = tested on: Bifidobacterium longum subsp. longum
Method in brief: as §1

Clostridium difficile = tested on: Clostridium difficile
Method in brief: as §1

Collinsella aerofaciens = tested on: Collinsella aerofaciens
Method in brief: as §1

Coprococcus comes = tested on: Coprococcus comes
Method in brief: as §1

Escherichia coli ED1a = tested on: Escherichia coli ED1a
Method in brief: as §1

Escherichia coli IAI1 = tested on: Escherichia coli IAI1
Method in brief: as §1

Eubacterium rectale = tested on: Eubacterium rectale
Method in brief: as §1

[3] = tested on: Fusobacterium nucleatum subsp. animalis
Method in brief: as §1

Lactobacillus gasseri = tested on: Lactobacillus gasseri
Method in brief: as §1

Lactobacillus paracasei = tested on: Lactobacillus paracasei
Method in brief: as §1

Odoribacter splanchnicus = tested on: Odoribacter splanchnicus
Method in brief: as §1

[4] = tested on: Parabacteroides distasonis
Method in brief: as §1

Parabacteroides merdae = tested on: Parabacteroides merdae
Method in brief: as §1

Measured: growth AUC

Clc1ccc(Cl)cc1
inactive: Akkermansia muciniphila 1.01 | Bacteroides caccae 0.991 | Bacteroides clarus 0.989 | Bacteroides dorei 0.899 | Bacteroides stercoris 1.08 | [1] 1.01 | Bacteroides uniformis 1.01 | [2] 1.07 | Clostridium difficile 0.987 | Collinsella aerofaciens 0.972 | Coprococcus comes 0.985 | Escherichia coli ED1a 1 | Escherichia coli IAI1 1 | Eubacterium rectale 1.05 | [3] 1.1 | Lactobacillus gasseri 0.981 | Lactobacillus paracasei 0.936 | Odoribacter splanchnicus 1.03 | [4] 0.999 | Parabacteroides merdae 1.02

CNC(=O)ON=C(C)C(C)SC (stereo not given)
inactive: Akkermansia muciniphila 1.1 | Bacteroides clarus 1.03 | Bacteroides dorei 0.983 | Bacteroides stercoris 1.3 | [1] 0.916 | Bacteroides uniformis 0.838 | [2] 1.03 | Clostridium difficile 0.927 | Collinsella aerofaciens 0.979 | Coprococcus comes 0.972 | Escherichia coli ED1a 1.03 | Escherichia coli IAI1 1.02 | Eubacterium rectale 1.12 | [3] 1.07 | Lactobacillus gasseri 0.89 | Lactobacillus paracasei 0.803 | Odoribacter splanchnicus 0.91 | [4] 0.943 | Parabacteroides merdae 0.915
active: Bacteroides caccae 0.726

CO/C=C(/C(=O)OC)c1ccccc1COc1cccc(C(F)(F)F)n1
inactive: Akkermansia muciniphila 0.949 | Bacteroides caccae 0.984 | Bacteroides clarus 0.945 | Bacteroides dorei 0.995 | Bacteroides stercoris 0.91 | [1] 0.936 | Bacteroides uniformis 0.927 | [2] 0.983 | Clostridium difficile 1.01 | Collinsella aerofaciens 0.978 | Coprococcus comes 0.993 | Escherichia coli ED1a 0.989 | Escherichia coli IAI1 0.997 | Eubacterium rectale 0.937 | [3] 0.948 | Lactobacillus gasseri 0.975 | Lactobacillus paracasei 1.02 | Odoribacter splanchnicus 0.964 | Parabacteroides merdae 0.924
active: [4] 0.558

Clc1cc(Cl)nc(-c2ccccc2)n1
inactive: Akkermansia muciniphila 1.12 | Bacteroides caccae 0.877 | Bacteroides clarus 0.99 | Bacteroides dorei 0.995 | Bacteroides stercoris 1 | [1] 0.971 | Bacteroides uniformis 0.956 | [2] 1.09 | Clostridium difficile 0.956 | Collinsella aerofaciens 0.927 | Coprococcus comes 1.02 | Escherichia coli ED1a 1.01 | Escherichia coli IAI1 0.997 | Eubacterium rectale 1.06 | [3] 1.08 | Lactobacillus gasseri 0.883 | Lactobacillus paracasei 1 | Odoribacter splanchnicus 1.02 | [4] 0.991 | Parabacteroides merdae 0.965

CCC(C)Nc1c([N+](=O)[O-])cc(C(C)(C)C)cc1[N+](=O)[O-] (stereo not given)
inactive: Akkermansia muciniphila 0.988 | Bacteroides caccae 0.953 | Bacteroides clarus 0.939 | Bacteroides dorei 0.98 | Bacteroides stercoris 1.11 | [1] 0.931 | Bacteroides uniformis 0.945 | [2] 0.81 | Clostridium difficile 0.938 | Collinsella aerofaciens 0.959 | Coprococcus comes 0.975 | Escherichia coli ED1a 1.01 | Escherichia coli IAI1 0.939 | Eubacterium rectale 0.995 | [3] 1.02 | Lactobacillus gasseri 0.938 | Lactobacillus paracasei 1.01 | Odoribacter splanchnicus 1.02 | [4] 0.919 | Parabacteroides merdae 0.966

C=C/C=C/CC1=C(C)C(OC(=O)[C@@H]2C(/C=C(\C)C(=O)OC)C2(C)C)CC1=O.C=C/C=C/CC1=C(C)[C@@H](OC(=O)[C@@H]2C(C=C(C)C)C2(C)C)CC1=O (stereo not given in full)
inactive: Akkermansia muciniphila 0.901 | Bacteroides caccae 0.966 | Bacteroides clarus 0.918 | Bacteroides dorei 1.02 | Bacteroides stercoris 0.87 | [1] 0.967 | Bacteroides uniformis 0.971 | [2] 0.698 | Clostridium difficile 1.01 | Collinsella aerofaciens 0.949 | Coprococcus comes 0.953 | Escherichia coli ED1a 1.01 | Escherichia coli IAI1 0.966 | Eubacterium rectale 0.858 | [3] 1.04 | Lactobacillus gasseri 1.02 | Lactobacillus paracasei 0.864 | Odoribacter splanchnicus 0.985 | [4] 0.954 | Parabacteroides merdae 0.932

CCCOc1nn(C(=O)[N-]S(=O)(=O)c2ccccc2C(=O)OC)c(=O)n1C.[Na+]
inactive: Akkermansia muciniphila 0.978 | Bacteroides caccae 1.02 | Bacteroides clarus 0.979 | Bacteroides dorei 1.02 | Bacteroides stercoris 1.13 | [1] 0.992 | Bacteroides uniformis 0.972 | [2] 1.01 | Clostridium difficile 0.994 | Collinsella aerofaciens 1.02 | Coprococcus comes 0.988 | Escherichia coli ED1a 0.994 | Escherichia coli IAI1 1.02 | Eubacterium rectale 1.08 | [3] 1.12 | Lactobacillus gasseri 0.968 | Lactobacillus paracasei 0.977 | Odoribacter splanchnicus 1.1 | [4] 1.02 | Parabacteroides merdae 0.999

CC(=O)O.CCCCCCCCCCCCN=C(N)N
inactive: Akkermansia muciniphila 1.28 | Bacteroides caccae 1.02 | Bacteroides clarus 0.988 | Bacteroides dorei 0.985 | Bacteroides stercoris 1.17 | [1] 1.01 | Bacteroides uniformis 0.986 | [2] 0.917 | Clostridium difficile 1 | Collinsella aerofaciens 0.972 | Coprococcus comes 1.02 | Escherichia coli ED1a 1.02 | Escherichia coli IAI1 1.02 | Eubacterium rectale 1.04 | [3] 1.04 | Lactobacillus gasseri 0.794 | Lactobacillus paracasei 1.02 | Odoribacter splanchnicus 1.02 | [4] 0.933 | Parabacteroides merdae 0.996

CSc1nc(NC(C)C)nc(NC(C)C)n1
inactive: Akkermansia muciniphila 0.876 | Bacteroides caccae 1.02 | Bacteroides clarus 0.976 | Bacteroides dorei 1.01 | Bacteroides stercoris 0.95 | [1] 0.949 | Bacteroides uniformis 0.983 | [2] 1.08 | Clostridium difficile 1.02 | Collinsella aerofaciens 1.04 | Coprococcus comes 0.999 | Escherichia coli ED1a 1.01 | Escherichia coli IAI1 0.976 | Eubacterium rectale 0.917 | [3] 0.922 | Lactobacillus gasseri 1.12 | Lactobacillus paracasei 0.944 | Odoribacter splanchnicus 0.981 | [4] 1.02 | Parabacteroides merdae 0.991

O=S(=O)(c1ccc(Cl)cc1)c1cc(Cl)c(Cl)cc1Cl
inactive: Akkermansia muciniphila 1.07 | Bacteroides caccae 0.921 | Bacteroides clarus 0.935 | Bacteroides dorei 0.91 | Bacteroides stercoris 0.931 | [1] 0.952 | Bacteroides uniformis 0.903 | [2] 1.04 | Clostridium difficile 0.963 | Collinsella aerofaciens 0.945 | Coprococcus comes 0.987 | Escherichia coli ED1a 0.98 | Escherichia coli IAI1 0.99 | Eubacterium rectale 0.926 | [3] 0.9 | Lactobacillus gasseri 0.99 | Lactobacillus paracasei 0.731 | Odoribacter splanchnicus 1.01 | [4] 0.971 | Parabacteroides merdae 0.984

O=CNC(N1CCN(C(NC=O)C(Cl)(Cl)Cl)CC1)C(Cl)(Cl)Cl (stereo not given)
active: [3] 0.658
inactive: Akkermansia muciniphila 1.13 | Bacteroides caccae 0.947 | Bacteroides clarus 0.923 | Bacteroides dorei 0.849 | Bacteroides stercoris 0.879 | [1] 0.919 | Bacteroides uniformis 0.985 | [2] 1.08 | Clostridium difficile 0.957 | Collinsella aerofaciens 0.938 | Coprococcus comes 0.946 | Escherichia coli ED1a 0.975 | Escherichia coli IAI1 0.935 | Eubacterium rectale 0.881 | Lactobacillus gasseri 0.873 | Lactobacillus paracasei 1.06 | Odoribacter splanchnicus 1.01 | [4] 0.914 | Parabacteroides merdae 0.948

Nc1c(Cl)cc([N+](=O)[O-])cc1Cl
inactive: Akkermansia muciniphila 0.958 | Bacteroides caccae 0.927 | Bacteroides clarus 0.973 | Bacteroides dorei 0.967 | Bacteroides stercoris 0.875 | [1] 0.986 | Bacteroides uniformis 1.05 | [2] 1.07 | Clostridium difficile 1 | Collinsella aerofaciens 0.897 | Coprococcus comes 1.01 | Escherichia coli ED1a 0.951 | Escherichia coli IAI1 0.962 | Eubacterium rectale 1.08 | [3] 0.898 | Lactobacillus gasseri 0.923 | Lactobacillus paracasei 1.1 | Odoribacter splanchnicus 1.03 | [4] 0.933 | Parabacteroides merdae 0.93

Clc1ccc(Cl)c(Cl)c1
inactive: Akkermansia muciniphila 1.04 | Bacteroides caccae 0.88 | Bacteroides clarus 1.04 | Bacteroides dorei 1.01 | Bacteroides stercoris 1.24 | [1] 1.02 | Bacteroides uniformis 0.953 | [2] 0.957 | Clostridium difficile 0.941 | Collinsella aerofaciens 0.969 | Coprococcus comes 0.919 | Escherichia coli ED1a 0.996 | Escherichia coli IAI1 0.974 | Eubacterium rectale 1.1 | [3] 1.11 | Lactobacillus gasseri 0.86 | Lactobacillus paracasei 0.943 | Odoribacter splanchnicus 0.983 | [4] 0.95 | Parabacteroides merdae 1.02

CCCCN(CCCC)SN(C)C(=O)Oc1cccc2c1OC(C)(C)C2
inactive: Akkermansia muciniphila 1.03 | Bacteroides caccae 1.02 | Bacteroides clarus 0.975 | Bacteroides dorei 0.981 | Bacteroides stercoris 0.913 | [1] 1.04 | Bacteroides uniformis 1.03 | [2] 0.972 | Clostridium difficile 1.02 | Collinsella aerofaciens 1.01 | Coprococcus comes 1.09 | Escherichia coli ED1a 0.972 | Escherichia coli IAI1 1.01 | Eubacterium rectale 1.22 | [3] 1.02 | Lactobacillus gasseri 0.884 | Lactobacillus paracasei 0.981 | Odoribacter splanchnicus 1 | [4] 0.895 | Parabacteroides merdae 0.951

ClC1=C(Cl)C2(Cl)[C@H]3[C@@H]4O[C@@H]4[C@H](Cl)[C@H]3C1(Cl)C2(Cl)Cl (single isomer, unassigned; isomer b)
inactive: Akkermansia muciniphila 1.29 | Bacteroides caccae 0.98 | Bacteroides clarus 0.973 | Bacteroides dorei 0.933 | Bacteroides stercoris 0.752 | [1] 0.96 | Bacteroides uniformis 0.89 | [2] 1.19 | Clostridium difficile 1.01 | Collinsella aerofaciens 0.957 | Coprococcus comes 0.931 | Escherichia coli ED1a 0.995 | Escherichia coli IAI1 0.983 | Eubacterium rectale 0.979 | [3] 0.923 | Lactobacillus gasseri 0.95 | Lactobacillus paracasei 0.501 | Odoribacter splanchnicus 1.07 | [4] 1.03 | Parabacteroides merdae 0.969

CCNc1nc(NC(C)C(C)C)nc(SC)n1 (stereo not given)
inactive: Akkermansia muciniphila 0.961 | Bacteroides caccae 1.01 | Bacteroides clarus 0.962 | Bacteroides dorei 1 | Bacteroides stercoris 1.04 | [1] 0.915 | Bacteroides uniformis 0.972 | [2] 0.965 | Clostridium difficile 1 | Collinsella aerofaciens 1.05 | Coprococcus comes 0.977 | Escherichia coli ED1a 0.979 | Escherichia coli IAI1 0.991 | Eubacterium rectale 0.89 | [3] 0.997 | Lactobacillus gasseri 1.06 | Lactobacillus paracasei 0.81 | Odoribacter splanchnicus 0.954 | [4] 1.04 | Parabacteroides merdae 0.992
